Experimental data as given in the supplement of paper PMC10981050.
Values joined by “and” are separate entries in the source; they are usually repeats but may differ in a detail not shown here. Identical values can stand only once. Counter-ions that a name gives are not always drawn.

Key:
Assay in all cases: cell viability relative to vehicle control; higher = less cytotoxic
Settings in all cases: 10 µM
K562 = test system: K562
Summary of the method: (§1)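 Screening covered the Selleck bioactive, kinase and epigenetic probe libraries, less identity-inconsistent compounds, on CRISPR-edited mutant clones and isogenic wild-type clones of four leukaemia lines. Cells, at 2000 per well in 50 µL medium, received a single 10 µM acoustically dispensed dose. After 48 h the supernatant was removed and CellTiter-Glo luminescence was read. Viability was analysed in Genedata Screener as percent of the on-plate vehicle control.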

MARIMO = test system: MARIMO
Summary of the method: as §1

MOLM14 = test system: MOLM14
Summary of the method: as §1

OCI-AML2 = test system: OCI-AML2
Summary of the method: as §1

| Compound | cell viability (K562; SRSF2 genotype: SRSF2 P95H/wt) | cell viability (K562; SRSF2 genotype: SRSF2 wt/wt) | cell viability (MARIMO; SRSF2 genotype: SRSF2 P95H/wt) | cell viability (MARIMO; SRSF2 genotype: SRSF2 wt/wt) | cell viability (MOLM14; SRSF2 genotype: SRSF2 P95H/wt) | cell viability (MOLM14; SRSF2 genotype: SRSF2 wt/wt) | cell viability (OCI-AML2; SRSF2 genotype: P95H/wt) | cell viability (OCI-AML2; SRSF2 genotype: wt/wt) |
| --- | --- | --- | --- | --- | --- | --- | --- | --- |
| COc1cc2c(cc1OC)-c1c(C)c3ccc(OC)c(OC)c3c[n+]1CC2 [Dehydrocorydalin] | 88.3% and 96% | 90.6% | 94% | 96% | 94.8% | 95.6% | 79.8% | 84.1% |
| CC(C)CCNc1ncccc1C(=O)N1CCN(Cc2ccccc2)CC1 | 103% and 100% | 102% | 93.8% | 105% | 96.9% | 103% | 103% | 105% |
| Cc1ncc([N+](=O)[O-])n1C [Dimetridazole] | 106% and 99.5% | 105% | 109% | 106% | 99.1% | 103% | 105% | 109% |
| CC(=O)[C@H]1CC[C@H]2[C@@H]3CC=C4C[C@@H](O)CC[C@]4(C)[C@H]3CC[C@]12C [Pregnenolone] | 103% and 108% | 107% | 103% | 105% | 101% | 105% | 100% | 107% |
| COc1c(O)c(C)cc2c1C(=O)c1c(O)cccc1C2=O [Obtusifolin] | 103% and 105% | 107% | 109% | 105% | 111% | 105% | 98.6% | 92.6% |
| CCCc1nn(C)c2c(=O)[nH]c(-c3cc(S(=O)(=O)N4CCN(C)CC4)ccc3OCC)nc12 [Sildenafil Mesylate] | 103% and 96.9% | 103% | 99% | 108% | 107% | 103% | 110% | 105% |
| CC(NC(=O)Cc1cc(F)cc(F)c1)C(=O)NC(C(=O)OC(C)(C)C)c1ccccc1 (centres undefined) | 98.8% and 103% | 106% | 83.2% | 95.7% | 96.8% | 103% | 90% | 102% |
| Cc1ccc(C(C)C)c(O)c1 [Thymol] | 96.2% and 91.7% | 99% | 97.9% | 102% | 97.1% | 105% | 98.3% | 101% |
| Cc1c(C(=O)NN2CCCCC2)nn(-c2ccc(Cl)cc2Cl)c1-c1ccc(Cl)cc1 | 81.6% and 88% | 74.5% | 93.7% | 93% | 88.5% | 87% | 91.8% | 90.9% |
| CC(C)CC(=O)Nc1n[nH]c2c1CN(C(=O)C1CCN(C)CC1)C2(C)C | 37.5% and 39.7% | 38.4% | 15.8% | 6.67% | 2.48% | 1.14% | 8.45% | 17.8% |
| COc1ccccc1OCCNCC(O)COc1cccc2[nH]c3ccccc3c12 (centres undefined) [Carvedilol] | 51.6% and 66.2% | 52.8% | 53% | 56.8% | 53.6% | 56.4% | 56.1% | 56.2% |
| O=C1c2c(O)cc(O)cc2OC(c2ccc(O)c(O)c2)C1O (centres undefined) [Taxifolin (Dihydroquercetin)] | 97.9% and 94.4% | 91.6% | 91.9% | 96.5% | 100% | 101% | 93.5% | 96% |
| Cc1ncc(CO)c(CO)c1O [Pyridoxine hydrochloride] | 104% and 103% | 111% | 104% | 112% | 105% | 110% | 104% | 96.7% |
| CCN(CCCc1ccccc1)CCCc1ccccc1 [Alverine Citrate] | 75.1% and 81.5% | 80.6% | 69.5% | 83.8% | 80.3% | 87.4% | 87.6% | 86.5% |
| Cc1c(C(=O)Nc2ccc(N3CCC(N4CCOCC4)CC3)c(C#N)c2)cnn1-c1ccc(Cl)cc1 | 8.99% and 14.7% | 47.6% | 6.27% | 12.2% | 11% | 1.97% | 8.8% | 11.4% |
| COc1ccc(-c2oc3c(CC=C(C)C)c(O[C@@H]4O[C@H](CO)[C@@H](O)[C@H](O)[C@H]4O)cc(O)c3c(=O)c2O[C@@H]2O[C@@H](C)[C@H](O)[C@@H](O)[C@H]2O)cc1 [Icariin] | 94.5% and 104% | 98.7% | 98.7% | 110% | 108% | 104% | 105% | 112% |
| Cc1nc2cccc(N)c2c(=O)n1C1CCC(=O)NC1=O (centres undefined) [Avadomide(CC-122)] | 108% and 111% | 111% | 102% | 92.7% | 99.2% | 98.2% | 159% | 169% |
| CN(C)C(=O)C(CCN1CCC(O)(c2ccc(Cl)cc2)CC1)(c1ccccc1)c1ccccc1 [Loperamide hydrochloride] | 45.5% and 54.9% | 49.4% | 55.5% | 61.6% | 58.5% | 59.7% | 44.2% | 54.9% |
| CC1(C)[C@@H](O[C@H]2O[C@H](C(=O)O)[C@@H](O)[C@H](O)[C@H]2O[C@@H]2O[C@H](C(=O)O)[C@@H](O)[C@H](O)[C@H]2O)CC[C@]2(C)[C@H]3C(=O)C=C4[C@@H]5C[C@@](C)(C(=O)O)CC[C@]5(C)CC[C@@]4(C)[C@]3(C)CC[C@@H]12 [Ammonium Glycyrrhizinate (AMGZ)] | 101% and 111% | 107% | 107% | 102% | 104% | 106% | 112% | 95.4% |
| CC(C)N(CCC(=O)c1ccc2ccccc2c1)Cc1ccccc1 | 12.2% and 12.8% | 13.9% | 0.57% | 0.67% | 0.58% | 0.45% | 0.38% | 0.4% |
| OC[C@H]1O[C@@](CO)(O[C@H]2O[C@H](CO)[C@@H](O)[C@H](O)[C@H]2O)[C@@H](O[C@H]2O[C@H](CO)[C@@H](O)[C@H](O)[C@H]2O)[C@@H]1O [Melezitose] | 107% and 99.6% | 104% | 99% | 111% | 102% | 104% | 96.3% | 114% |
| C[C@H]1CNC(=O)c2cnn3ccc(nc23)N[C@H](C)c2cc(F)ccc2O1 | 14.4% and 36.7% | 18% | 48.6% | 51.6% | 9.21% | 5.47% | 8.06% | 19.4% |

| Compound | cell viability (K562; SRSF2 genotype: SRSF2 P95H/wt) | cell viability (K562; SRSF2 genotype: SRSF2 wt/wt) | cell viability (MARIMO; SRSF2 genotype: SRSF2 P95H/wt) | cell viability (MARIMO; SRSF2 genotype: SRSF2 wt/wt) | cell viability (MOLM14; SRSF2 genotype: SRSF2 P95H/wt) | cell viability (MOLM14; SRSF2 genotype: SRSF2 wt/wt) | cell viability (OCI-AML2; SRSF2 genotype: P95H/wt) | cell viability (OCI-AML2; SRSF2 genotype: wt/wt) |
| --- | --- | --- | --- | --- | --- | --- | --- | --- |
| Cc1nccn1CC1CCc2c(c3ccccc3n2C)C1=O (centres undefined) [Ondansetron hydrochloride (Zofran)] | 96.1% and 89.4% | 93.8% | 88.4% | 95.6% | 102% | 98.9% | 95.5% | 101% |
| CC1(C)S[C@@H]2[C@H](NC(=O)[C@H](C(=O)O)c3ccsc3)C(=O)N2[C@H]1C(=O)O [Ticarcillin sodium] | 95.6% and 98.8% | 104% | 101% | 95.7% | 96.3% | 101% | 98.2% | 89.6% |
| CC(=O)NC[C@H]1CN(c2ccc(N3CCOCC3)c(F)c2)C(=O)O1 [Linezolid (Zyvox)] | 81.9% and 81.7% | 84.3% | 85% | 92.5% | 88.3% | 85.5% | 81.4% | 86.7% |
| CCOC(=O)C1=C(C)NC(C)=C(C(=O)OC)C1c1cccc([N+](=O)[O-])c1 (centres undefined) [Nitrendipine] | 101% and 104% | 100% | 97.3% | 99.9% | 97.7% | 103% | 122% | 111% |
| COc1ccc([C@@H]2CC(=O)c3c(O)cc(O[C@@H]4O[C@H](CO)[C@@H](O)[C@H](O)[C@H]4O[C@@H]4O[C@@H](C)[C@H](O)[C@@H](O)[C@H]4O)cc3O2)cc1O [Neohesperidin] | 109% and 102% | 100% | 97.2% | 102% | 104% | 109% | 116% | 127% |
| O=C1CCc2ccccc2O1 [Dihydrocoumarin] | 95.7% and 98.2% | 94.4% | 94.5% | 105% | 105% | 102% | 93.6% | 100% |
| CN1C(C(=O)Nc2ccccn2)=C(O)c2sccc2S1(=O)=O [Tenoxicam(Mobiflex)] | 105% and 103% | 102% | 107% | 112% | 98.4% | 106% | 95.5% | 105% |
| CNC(=O)c1cc(Oc2ccc3nc(N[C@@H]4CCCC[C@H]4O)sc3c2)ccn1 | 87.4% and 93.2% | 89.4% | 100% | 99.1% | 89.2% | 99.5% | 90% | 83.2% |
| COc1cc2c(cc1OC)CN(C(=O)/C=C/c1c(-c3ccccc3)n(C)c3ncccc13)CC2 | 63.9% and 81.1% | 71.3% | 69.1% | 70.5% | 47.7% | 44.2% | 51.6% | 49% |
| COc1cc(OC)c(C(=O)CCCN2CCCC2)c(OC)c1 [Buflomedil HCl] | 93.2% and 114% | 108% | 100% | 102% | 112% | 106% | 113% | 101% |
| CC(O)c1ccc(S(=O)(=O)NC(=O)NC2CCCCC2)cc1 (centres undefined) [Hydroxyhexamide] | 106% and 96% | 107% | 103% | 99% | 101% | 104% | 104% | 106% |
| Cc1onc(-c2c(Cl)cccc2Cl)c1C(=O)N[C@@H]1C(=O)N2[C@@H]1SC(C)(C)[C@@H]2C(=O)O [Dicloxacillin Sodium] | 99.5% and 95% | 101% | 101% | 103% | 98.7% | 98.3% | 93% | 109% |
| Clc1ccc(NN=C(c2ccccc2)c2ccccn2)nc1 | 17.9% and 15.3% | 20% | 3.72% | 0.76% | 1.65% | 0.71% | 5.44% | 3.14% |
| Oc1ccc([C@H]2COc3cc(O)ccc3C2)cc1 [Equol] | 90.4% and 101% | 103% | 99.9% | 104% | 95.2% | 104% | 92% | 88.4% |
| CC(O)c1cc(C(=O)N[C@@H](C)Cn2ccc(-c3ccc(C#N)c(Cl)c3)n2)n[nH]1 (some centres undefined) | 87.9% and 91.4% | 93.3% | 90.6% | 93.5% | 98.8% | 98% | 91.4% | 102% |
| CCCN[C@H]1CCc2nc(N)sc2C1 [Pramipexole dihydrochloride] | 103% and 96.9% | 110% | 103% | 94.2% | 79.1% | 97.8% | 103% | 111% |
| CC(C)=CCC[C@](C)(O[C@@H]1O[C@H](CO)[C@@H](O)[C@H](O)[C@H]1O)[C@H]1CC[C@]2(C)[C@@H]1[C@H](O)C[C@@H]1[C@@]3(C)CC[C@H](O)C(C)(C)[C@@H]3CC[C@]12C [Ginsenoside CK] | 82.7% and 78.2% | 77% | 92.6% | 104% | 77.2% | 95% | 65.3% | 76.4% |
| Nc1ccccc1NC(=O)c1ccc(CNC(=O)OCc2cccnc2)cc1 [Entinostat (MS-275, SNDX-275)] | 9.53% and 33.8% | 26.6% | 22.1% | 25.4% | 1.22% | 1.1% | 0.59% | 4.33% |
| Nc1ncnc2c1ncn2C(C=O)OC(C=O)CO (centres undefined) [Adenosine Dialdehyde (ADOX)] | 67.4% and 74.4% | 69.3% | 60.7% | 59.4% | 25.3% | 14.5% | 40.4% | 42.5% |
| CC(C)Cn1cnc2c(N)nc3ccccc3c21 [Imiquimod] | 80.9% and 85.2% | 77.2% | 78.5% | 92.4% | 78.1% | 84.8% | 85.9% | 85.4% |
| N[C@@]1(C(=O)O)CS(=O)(=O)[C@H]2[C@H](C(=O)O)[C@H]21 | 104% and 109% | 115% | 107% | 105% | 109% | 113% | 113% | 98.1% |
